# Screens from PubChem.
# Only some compounds are listed: those with a hit (about 3.8% of all), similar ones and a draw of the others.
# Cardio protect: modulators protecting cardiomyocytes from myocardial damage; H9c2 cardiomyocytes, H2O2 injury protection, ATPLite, 2 h; protection from H2O2 cell death, % at 20 µM; hit rate 0.63% among 360,000; AID 588492;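 active means compounds giving at least 50% protection of heart cells from peroxide-induced death in the single-dose screen, raw or plate-pattern-corrected value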;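 further: 0% = DMSO wells with peroxide and 100% = DMSO wells without peroxide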
# MPTP block: permeability transition pore inhibition. isolated mouse mitochondria, Ca2+ swelling absorbance, 30 min. hit rate 1.4% among 360,000. inhibition, % at 10 µM. AID 602449;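 active means inhibition of 50% or more, scaled per plate between neutral and stimulator controls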;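 further: 0% = DMSO wells given calcium and 100% = 1 mM EGTA wells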
# Mot1-301 SUMO: SUMOylation pathway inhibition by Mot1-301 growth rescue | S. cerevisiae Mot1-301 growth rescue, ATP luminescence, 38.5C; percent above DMSO median, 100 means doubled | growth rescue, % at 18.8 µM | hit rate 1% among 320,000;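 active means every valid replicate shows activation above 250% relative to neutral control wells; inactive means the rest, any valid replicate at or below 250%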;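 further: OY570 slx delta 5 strain wells were the positive control but not used for scaling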
# CR mimetic SO: lowers age-related superoxide in aged yeast cells; hit rate 0.18% among 330,000; AID 2690; S. cerevisiae aged cells, superoxide DHE fluorescence; active compounds read low; superoxide response (% of plate mean), % at 10 µM;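 active means superoxide response under a set limit, about three screen SD below normal, cut at about 65% in these data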;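 further: yeast aged for seven days with compound at 30 °C before DHE staining; 100% = average MFI of all compound-treated wells on the plate with controls excluded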
# aDG glyco up: increases alpha dystroglycan glycosylation | hit rate 0.22% among 360,000 | activation, % at 10 µM | Pro5-aDG cells, alpha-DG glycosylation AlphaScreen (IIH6); 0% Pro5, 100% B10-LARGE cell signal;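 active means activation of at least 8% versus controls, or a plate z-score of at least 8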;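 further: Pro5 are CHO cells carrying HIG-tagged alpha-DG that lacks glycosylation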
# FAS-TE inh: inhibitors of human fatty acid synthase thioesterase domain; P49327; recombinant FAS-TE, OMFH fluorogenic substrate, fluorescence endpoint; inhibition, % at 15 µM; hit rate 0.67% among 360,000; AID 602261;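 active means compounds whose normalised, plate-corrected inhibition of enzyme fluorescence in the single-dose primary screen is 50% or more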;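 further: 0% = DMSO with enzyme and 100% = substrate without enzyme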
# Rh123 counter: Rhodamine 123 counter-screen of mitochondrial pore hits. isolated mitochondria, membrane potential, Rhodamine 123 fluorescence. AID 624504. hit rate 78% among 5,000. inhibition, % at 10 µM. shares compounds with MPTP block; in the data active means inhibition above about 22%;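 further: 0% = DMSO vehicle and 100% = positive control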
# MPTP swell DR: dose response confirmation of mitochondrial permeability transition pore inhibitors | shares compounds with MPTP block | isolated mitochondria swelling, absorbance | IC50, µM | hit rate 58% among 780 | AID 651561; in the data active means IC50 below about 20 µM
# MPTP cs DR: active in counter-screen for permeability transition pore inhibitors | shares compounds with MPTP block | isolated mitochondria counterscreen, fluorescence read-out | IC50, µM | hit rate 49% among 780 | AID 651564; in the data active means IC50 below about 80 µM
# * = called active by the depositor; . = no result shown; + = active, no number.
SMILES,Cardio protect,MPTP block,Mot1-301 SUMO,CR mimetic SO,aDG glyco up,FAS-TE inh,Rh123 counter,others
Oc1c(Cl)cccc1Cc1cc(Cl)cc(Cl)c1O,-26,81*,.,.,0,0,64*,
OC1(c2ccc(Cl)cc2)CCN(Cc2c[nH]c3ccccc23)CC1,3,94*,-8,104,0,0,-16,MPTP swell DR=5.3*;MPTP cs DR=>80
N#CC(C#N)=C(C#N)c1ccc(Nc2ccccc2)cc1,-14,118*,-1,83,0,48,61*,
CSc1ncc(/C=C2/C(=O)NC(=O)N(C)C2=O)cn1,-2,-1,-19,87,0,-5,.,
COC(=O)C1=C(c2cccc(C#N)c2)C[C@@H]2CC[C@H]1N2C(=O)NCCOc1ccc(OC)cc1,4,-2,8,99,0,-4,.,
COC(=O)C1=C(c2cccc(OC)c2OC)C[C@@H]2CC[C@H]1N2C(=O)NC1CCCCC1,1,-2,-15,93,0,-1,.,
CSc1ncc(/C=C2/C(=O)NC(=O)N(C3CCCCC3)C2=O)cn1,6,90*,-7,94,0,2,-10,MPTP swell DR=3.4*;MPTP cs DR=>80
O=C(CNC(=O)c1ccc(Cl)cc1)Nc1ccc(Br)cc1C(=O)c1ccccc1,-10,50*,15,91,1,37,67*,
COc1ccc(CNCCc2c[nH]c3ccccc23)c(OC)c1OC,-7,0,7,105,0,-5,.,
Cc1cc(OC(=O)c2ccco2)c2c3c(c(=O)oc2c1)CCCC3,-22,104*,21,107,2,10,87*,
Cc1c(N)c(C)c([N+](=O)[O-])c(C)c1[N+](=O)[O-],-7,0,-6,115,0,8,.,
Cc1cc(OC(=O)c2cccs2)c2c3c(c(=O)oc2c1)CCCC3,-20,68*,-4,93,2,45,86*,
CCN1/C(=C/C=C/C2=[N+](CC)c3ccccc3C2(C)C)C(C)(C)c2ccccc21,-35,+,.,.,0,-138,92*,
C=CCN(CC=C)C(=O)CCN1CC1C (centres undefined),0,-2,.,.,0,-6,.,
CN(C)c1ccc(/C=C/C=C2/C(=O)NC(=O)N(c3ccccc3)C2=O)cc1,-21,51*,.,.,0,-5,-28,
O=C(/C=C/c1ccc(Cl)cc1)NC(=S)N1C[C@H]2C[C@H](C1)c1cccc(=O)n1C2,-1,-3,37,96,0,-2,.,
CNc1ccc2oc(C[C@H]3O[C@@]4(CC[C@H]3C)O[C@H]([C@H](C)C(=O)c3ccc[nH]3)[C@H](C)C[C@H]4C)nc2c1C(=O)O,-42,96*,-17,113,0,15,-23,
COc1ccccc1N1CCN(Cc2ccc(Br)s2)CC1,-3,0,8,97,0,13,.,
CCOc1cc(CNCCc2c[nH]c3ccccc23)cc(Cl)c1OC,-12,95*,-8,104,1,-1,16,MPTP swell DR=3.4*;MPTP cs DR=18*
CNCC(O)c1cccc(OC(=O)c2ccccc2C)c1 (centres undefined),-3,61*,-15,90,0,-10,-5,MPTP swell DR=8.9*;MPTP cs DR=>80
COc1ccc(CCNCc2ccccc2)cc1,3,0,-21,93,0,-5,.,
Oc1c(Cl)cc(Cl)cc1CN1CCN(Cc2ccccc2)CC1,-7,-1,20,112,0,10,.,
COc1ccc(CN2CCN(Cc3ccccc3F)CC2)cc1,-1,1,83,118,0,2,.,
O=C(CNC(=O)c1cccc(Cl)c1)Nc1ccc(Br)cc1C(=O)c1ccccc1,-11,20,-6,106,0,29,.,
Cc1c(CCC(=O)N2C[C@H]3C[C@@H](C2)c2cccc(=O)n2C3)c(=O)oc2c(C)c(O)ccc12,4,-2,.,.,0,-3,.,
COc1cccc(CCNCc2ccc(SC)cc2)c1,3,88*,-5,104,0,-6,-11,MPTP swell DR=13*;MPTP cs DR=>80
CC1(CCl)CN1S(=O)(=O)c1ccccc1 (centres undefined),2,2,10,75,0,-2,.,
